# Screening results from PubChem BioAssay.
# Most compounds without a hit are left out; they make up all but 2.1% or so of the library.
# TDP-43 yeast inh – TDP-43 toxicity inhibition in yeast; TDP-43 expressing yeast growth rescue, BacTiter-Glo, 24 h; Potency, µM (series often up to 46.1 µM), actives largely listed as activators; hit rate 1.8% among 410,000; also: nearly all actives have a fitted effect of over 50% in size
#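 Readout is BacTiter-Glo luminescence of cell growth, so inhibitors register as activators. TDP-43-expressing yeast at OD600=0.02 in galactose medium, after raffinose pregrowth to mid-log, were incubated with compound for 24 hr at 30 deg C.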
# Abeta yeast res – A-beta toxicity reversal in yeast | hit rate 0.063% among 410,000 | AID 1347071 | yeast expressing A-beta42, growth rescue, OD600, 48 h; response scale: 0% DMSO, 100% iron-clioquinol control | Potency, µM (highest dose often 46.1 µM), most hits filed as activators; also: nearly all actives have a fitted effect of over 55% in size
#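 Growth rescue measured by 600 nm absorbance after 48 h yeast culture at 30 C with compound. Values normalized between DMSO and an equimolar ferric chloride plus clioquinol control.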
# FUS suppressor – suppressors of FUS proteinopathy in yeast; AID 1347120; hit rate 0.24% among 390,000; Potency, µM (highest dose often 76.6 µM), most hits filed as activators; S. cerevisiae FUS-expressing, growth rescue, OD600, 24 h; also: nearly all actives have a fitted effect of over 55% in size
#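 Toxicity suppression screen in FUS-yeast. Cells induced with 2% galactose, starting OD 0.005, treated 24hr at 30C with compounds at multiple final concentrations; growth by OD600.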
# aSyn rescue – rescues yeast growth from alpha-synuclein toxicity; Potency, µM (series often up to 46.1 µM), usual class: activators; hit rate 0.14% among 370,000; Yeast expressing alpha-synuclein, growth rescue, BacTiter-Glo, 24 h; also: nearly all actives have a fitted effect of over 65% in size
#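 Readout is rescue of growth in alpha-synuclein-expressing yeast, so inhibitors of toxicity appear as activators. Growth after 24 hr at 30 deg C in galactose medium is quantified by luminescence.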
# Hits are given with their value; i = inactive; ? = inconclusive; nt = no result given; [ ] = another dose, or the depositor's remark. Calls follow the shape of the dose curve; as a rule, active = well fitted curve in the direction sought with a large enough effect; inconclusive = small, poorly fitted or top-dose-only effect, or another doubt; inactive = no such curve, though single readings can be large; an effect the other way counts as inactive or inconclusive.
SMILES,TDP-43 yeast inh,Abeta yeast res,FUS suppressor,aSyn rescue
Cc1ccc2nc(Cl)c3cc(C(=O)N4CCCCC4C)sc3c2c1 (stereo unspecified),i,i,i,nt
CCOC(=O)c1sc2cccc(F)c2c1S(=O)(=O)Nc1ccccc1F,18µM,i,i,nt
CC(=O)Nc1ccc(S(=O)(=O)N2CCN(CCC#N)CC2)cc1,i,i,i,i
O=C(CCl)N1N=C(c2cccs2)CC1c1ccco1 (stereo unspecified),22µM,i,i,i
Cc1oc2c(c1C(=O)N1CCC(C)CC1)C(=O)c1ccccc1C2=O,13µM,i,i,i
COc1cc2c(cc1OC)CN(C(=O)c1cccc([N+](=O)[O-])c1)CC2,22µM,i,i,?
OC(c1ccccc1)c1nc(-c2cccc(F)c2)cs1 (stereo unspecified),?,i,i,i
Cc1ccnc(Sc2ncccc2[N+](=O)[O-])n1,i,i,i,i
COc1ccc(-c2cnc(C)o2)cc1S(=O)(=O)Nc1ccc(OC(F)(F)F)cc1,22µM,i,i,nt
Cc1nc2c3ccccc3nc(NNC(=O)CCC(=O)N3CCN(c4cc(Cl)ccc4C)CC3)n2n1,i,i,?,nt
Cc1cccc(Nc2nc(-c3ccccc3)nc3ccccc23)c1,25µM,i,i,nt
N#Cc1c(-c2ccc(Br)cc2)nc2n(c1=O)CCCS2,?,i,i,i
CCCCN(C)C(=O)c1ccc2c(c1)N(Cc1cccc(Cl)c1)C(=O)c1ccccc1S2=O (stereo unspecified),i,i,?,nt
Cc1ccc(C)c(NS(=O)(=O)c2ccc(-c3cnc(C4CC4)o3)cc2)c1,31.6µM,nt,?,?
COc1ccc2[nH]c3c(=O)n(Cc4ccc(C(=O)NCC5CCCO5)cc4)c(=S)[nH]c3c2c1 (stereo unspecified),i,i,i,i
O=[N+]([O-])c1cccc(NC(=S)N2CCc3ccccc32)c1,12.6µM,?,i,i
COc1cccc(N2[C@@H](CC(=O)O)c3ccc(/C=C/C(=O)O)cc3S2(=O)=O)c1,i,i,i,i
COc1cccc(/C(C)=N/NS(=O)(=O)c2ccc(Cl)cc2)c1,i,i,i,i
COc1cccc(NC=C2C(=O)OC3(CCCCC3)OC2=O)c1,25µM,i,nt,i
Cc1ccc(NC2=C(Cl)C(=O)OC2OC(=O)c2ccc(C)cc2)cc1 (stereo unspecified),13µM,i,i,i
CCN(C(=O)C1CCCN(c2ncnc3c2nc2n3CCCCC2)C1)c1cccc(C)c1 (stereo unspecified),14.1µM,i,i,nt
CC(C)CCNC(=O)C(=O)Nc1cc2c3c(c1)CC(=O)N3CCC2,i,i,i,i
Cc1nc2ccccc2cc1OCc1ccccc1,18µM,i,i,i
CCOC(=O)N1CCN(C(=O)c2sc3nc(-c4ccc(F)cc4)cn3c2C)CC1,i,i,nt,i
CCCNC(=O)NC(=O)CSc1cccc(C(F)(F)F)c1,18µM,i,i,i
SMILES,TDP-43 yeast inh,Abeta yeast res,FUS suppressor,aSyn rescue
Cc1ccc(CNC(=O)c2ccc(N3CCC4(CC3)CC(c3cccc(Br)c3)=NO4)c(N)c2)cc1,i,i,18µM,i
Cc1c(NC(=O)C2CC(c3ccc(F)cc3)=NO2)c(=O)n(-c2ccccc2)n1C (stereo unspecified),i,i,i,i
COc1ccc(C2(c3ccc(OC)cc3)NC(=O)N(CC(=O)NC3(C#N)CCCC3)C2=O)cc1,i,i,nt,i
CC1COC(=O)C(NNc2ccc(Cl)c(Cl)c2)=N1 (stereo unspecified),3.55µM,i,i,i
CC(=O)N1CCC(N2CCN(Cc3ccc(C)cc3)C(CCO)C2)CC1 (stereo unspecified),i,i,i,i
C/C(=N\O)c1cc(Cl)cc(Cl)c1O,14µM,i,i,?
CC(=O)c1sc2nc(SCC(=O)NCCc3ccccc3)[nH]c(=O)c2c1C,i,i,i,i
Cc1ccc(S(=O)(=O)N2CCN(C(=O)COC(=O)c3ccccc3Cl)CC2)c(C)c1,25µM,i,i,i
Cc1cc(NC(=O)c2cc(-c3ccc(Cl)c(Cl)c3)on2)n(-c2ccccc2)n1,i,i,i,nt
CCOc1cccc2sc(N(Cc3cccnc3)C(=O)c3ccc(C#N)cc3)nc12,i,i,i,nt
Cc1cc(C)cc(C(=O)NC(=S)Nc2ccc3c(c2)OCCO3)c1,?,i,nt,i
O=C1/C(=C/C=C/c2ccco2)SC(=S)N1c1ccc(O)cc1,11µM,i,i,i
O=C1CCCN1CCCNS(=O)(=O)c1ccccc1,1.1µM,i,i,?
O=C(COC(=O)COc1ccc(Cl)cc1Br)NC1CCCCCC1,i,i,i,i
COc1ccc(N2CCN(C(=O)c3nn(C)c4c3CSc3ccccc3-4)CC2)cc1,13µM,i,i,nt
CN(C(=O)CSc1nc2ccccc2c(=O)n1-c1ccccc1Cl)C1CCS(=O)(=O)C1 (stereo unspecified),i,i,i,i
CCn1c(COc2cccc(C)c2)nnc1SCC(=O)Nc1cccc(C(=O)O)c1,i,i,i,i
O=C(COc1ccccc1)NNC(=O)c1ccc(Cl)cc1,i,i,i,i[1.84 µM]
O=C(NCc1ccc2c(c1)OCO2)c1cc2ccccc2o1,?,i,i,i
C=CCNC(=O)CSc1nc2cc(C(=O)OCC)ccc2n1CC,i,i,i,i
CCc1ccccc1NC(=O)c1cc2sc(Cl)cc2n1CC,i,i,i,nt
CCCC/C(O)=C/c1nc2ccccc2[nH]c1=O,i,i,i,i
Cc1cccc(C(=O)N2CCC(=O)N([C@H](COCc3ccc(Cl)cc3)Cc3ccccc3)CC2)c1,16µM,i,?,i
CCCCCOC(=O)Cc1c(O)c2ccccc2n(C)c1=O,11µM,i,i,i
Cc1cccc(NS(=O)(=O)c2cc(C(=O)N3CCc4ccccc4C3)ccc2Cl)c1C,i,i,?,10µM
SMILES,TDP-43 yeast inh,Abeta yeast res,FUS suppressor,aSyn rescue
COc1ccc(/C=C2\CCC(C3CCCC3)C2=O)c(OC)c1OC (stereo unspecified),i,i,i,?
COc1cccc(SCC2(O)CCN(C(=O)c3ccc(Cl)cc3)CC2)c1,22µM,?,i,i
Cc1nc(N2CCN(C(=O)c3ccco3)CC2)c(C#N)c2c1CCCC2,?,i,i,i
CCCCCCCCN1C(=O)[C@H](CC(=O)NCc2ccc(OC)c(OC)c2)C[C@@]2(C(=O)OC)CCCCC=C12,20µM,i,?,i
CCn1c(C)c(C)c2cc(C(=O)Nc3cccc(Cl)c3)ccc21,i,i,i,i
Cc1ccccc1Cn1c(NC2CCCC2)nc2c1c(=O)[nH]c(=O)n2C,i,i,i,i
CC(C)(C)c1ccc(C(=O)NC(=S)NNC(=O)COc2ccccc2)cc1,13µM,i,i,?
O=C(NCc1ccccc1)C1Cc2c(-c3ccc(Cl)cc3)ccnc2O1 (stereo unspecified),20µM,i,i,?
CC(=O)c1ccc(C(=O)N(C)C2CCCN(Cc3ccccc3F)C2)s1 (stereo unspecified),i,i,i,i
CC(C)OCCCn1c(=O)c2ccccc2n2c(CCC(=O)NC3CCN(Cc4ccccc4)CC3)nnc12,i,i,i,i
NC(=S)c1cnn2c(-c3cccc(C(F)(F)F)c3)ccnc12,?,6.31µM,i,i
